Source: publication PMC5540273 (PLoS ONE, 2017)

Columns and labels:
Conditions in all cases: concentration: 1 μM,replicates: in singlicate; n = 1
HASPIN = test system: T1, HASPIN
T1 construct: gene GSG2

HCK = test system: HCK
HIPK1 = test system: HIPK1
HIPK2 = test system: HIPK2
HIPK3 = test system: HIPK3
HIPK4 = test system: HIPK4
HPK1 = test system: HPK1
HUNK = test system: HUNK
ICK = test system: ICK
IGF1R = test system: IGF1R
IKK-alpha = test system: T2, IKK-alpha
T2 construct: gene CHUK

IKK-beta = test system: T3, IKK-beta
T3 construct: gene IKBKB

IKK-epsilon = test system: T4, IKK-epsilon
T4 construct: gene IKBKE

INSRR = test system: INSRR
INSR = test system: INSR
IRAK1 = test system: IRAK1
IRAK3 = test system: IRAK3
IRAK4 = test system: IRAK4
ITK = test system: ITK
[1] = test system: JAK1(JH1domain-catalytic)
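Note: KINOMEscan kinase panel screen.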

Row | SMILES | %Inh (HASPIN) [%] | %Inh (HCK) [%] | %Inh (HIPK1) [%] | %Inh (HIPK2) [%] | %Inh (HIPK3) [%] | %Inh (HIPK4) [%] | %Inh (HPK1) [%] | %Inh (HUNK) [%] | %Inh (ICK) [%] | %Inh (IGF1R) [%] | %Inh (IKK-alpha) [%] | %Inh (IKK-beta) [%] | %Inh (IKK-epsilon) [%] | %Inh (INSRR) [%] | %Inh (INSR) [%] | %Inh (IRAK1) [%] | %Inh (IRAK3) [%] | %Inh (IRAK4) [%] | %Inh (ITK) [%] | %Inh [1] [%]
1 | COc1ccc(Nc2nccc(N3CCC(NC(=O)c4cccc(C#N)c4)C3)n2)cc1 (centres unmarked) [GSK1379730] | 6 | 5 | 0 | 0 | 0 | 2 | 42 | 0 | 0 | 0 | 0 | 6 | 0 | 0 | 0 | 10 | 0 | 3 | 14 | 6
2 | Nc1nccc(-c2ccc3c(N)n[nH]c3c2)n1 [GSK1034945] | 90.5 | 0 | 0 | 0 | 34 | 34 | 52 | 0 | 0 | 0 | 76 | 53 | 18 | 0 | 0 | 45 | 33 | 23 | 14 | 0
3 | FC(F)(F)c1cc(Br)cc(Nc2nccc(-c3cnn4ncccc34)n2)c1 [GW810578] | 0 | 12 | 99.1 | 99.4 | 97.9 | 76 | 13 | 0 | 97.8 | 0 | 13 | 9 | 0 | 11 | 8 | 92 | 58 | 0 | 0 | 3
4 | C[C@@H](Oc1cc(-n2cnc3cc(-c4ccncc4)ccc32)sc1C(N)=O)c1ccccc1Cl [GSK479719] | 75 | 9 | 0 | 0 | 15 | 24 | 72 | 0 | 4 | 14 | 37 | 50 | 0 | 0 | 0 | 48 | 0 | 26 | 11 | 0
5 | CNC(=O)c1ccccc1Nc1nc(Nc2cccc(CS(C)(=O)=O)c2)ncc1C.O=CO [GSK1520489] | 52 | 99.2 | 93.5 | 88 | 92.7 | 97.2 | 96.8 | 0 | 20 | 90.7 | 61 | 37 | 73 | 92.6 | 96 | 99.7 | 98.3 | 98.1 | 100 | 84
6 | CSc1nccc(-c2c(-c3ccc(F)cc3)ncn2CCCN2CCOCC2)n1.Cl [SB-217146] | 0 | 14 | 40 | 0 | 8 | 0 | 0 | 13 | 0 | 0 | 0 | 0 | 0 | 0 | 2 | 25 | 0 | 0 | 6 | 0
7 | Cn1cc(-c2cccc3c(N)c(C(N)=O)nnc23)cn1 | 96.5 | 13 | 68 | 62 | 67 | 18 | 0 | 0 | 24 | 0 | 28 | 39 | 0 | 9 | 19 | 31 | 9 | 17 | 15 | 9
8 | Cc1ccc(CC(=O)N2CCc3cc(-c4cn(C)c5ncnc(N)c45)ccc32)cc1 [GSK2634758] | 5 | 0 | 6 | 0 | 13 | 5 | 63 | 1 | 0 | 18 | 1 | 0 | 36 | 12 | 4 | 13 | 0 | 0 | 13 | 6
9 | Cn1ccc2ncnc(Oc3ccc(NC(=O)Nc4cc(C(C)(C)C)on4)c(Cl)c3)c21 | 5 | 66 | 36 | 34 | 0 | 28 | 30 | 2 | 15 | 15 | 17 | 9 | 0 | 19 | 20 | 61 | 17 | 33 | 16 | 6
10 | COC(=O)c1cccc(NC(=O)NC2CCN(c3ccnc(NCc4ccc(F)cc4)n3)CC2)c1 [GSK1379860] | 17 | 35 | 0 | 47 | 10 | 0 | 24 | 0 | 0 | 0 | 26 | 8 | 0 | 0 | 0 | 0 | 0 | 12 | 15 | 8
11 | O=C(Nc1cccc(C(F)(F)F)c1)c1cccc(Oc2ccc3nccn3n2)c1 | 0 | 52 | 0 | 8 | 20 | 65 | 0 | 0 | 31 | 20 | 0 | 0 | 0 | 22 | 2 | 25 | 0 | 13 | 21 | 2
12 | CN(c1cccc(CNc2nc(Nc3ccc4c(c3)CC(=O)N4)ncc2C(F)(F)F)c1)S(C)(=O)=O | 0 | 0 | 39 | 11 | 0 | 14 | 19 | 0 | 0 | 34 | 24 | 14 | 19 | 21 | 48 | 48 | 22 | 0 | 26 | 43
13 | O=C(Nc1ccccc1)c1cccc(Oc2ccc3nccn3n2)c1 | 15 | 15 | 0 | 0 | 0 | 32 | 0 | 0 | 63 | 0 | 0 | 0 | 91.5 | 86 | 0 | 25 | 3 | 21 | 0 | 0
14 | Cc1cccc2c(-c3ccncc3)c(-c3ccc(F)cc3)nn12.Cl [GW461487] | 2 | 0 | 0 | 0 | 19 | 0 | 28 | 5 | 0 | 0 | 0 | 0 | 21 | 0 | 0 | 9 | 0 | 0 | 5 | 8
15 | Cn1ccc2ncnc(Oc3ccc(NC(=O)Nc4cccc(C(F)(F)F)c4)c(Cl)c3)c21 | 0 | 47 | 26 | 15 | 0 | 17 | 39 | 2 | 0 | 0 | 53 | 19 | 6 | 0 | 16 | 0 | 0 | 0 | 1 | 0
16 | COc1cc2nccc(Nc3ccc(Oc4ccccc4)cc3)c2cc1OC.Cl [GI261656] | 29 | 97.6 | 0 | 0 | 11 | 0 | 2 | 9 | 0 | 0 | 0 | 0 | 35 | 0 | 0 | 0 | 0 | 0 | 0 | 8
17 | NC(=O)c1ccc(-c2cc3ncnc(SCC(=O)O)c3s2)cc1 | 0 | 13 | 94.8 | 96.1 | 92 | 79 | 2 | 0 | 10 | 0 | 0 | 0 | 0 | 0 | 0 | 70 | 9 | 0 | 0 | 0
18 | CN(c1ccc2c(c1)nc(NCc1ccc(F)cc1)n2C)c1ccnc(Nc2ccc(CS(C)(=O)=O)cc2)n1.Cl [GW813244] | 28 | 47 | 53 | 25 | 47 | 79 | 60 | 5 | 7 | 13 | 15 | 0 | 0 | 15 | 27 | 49 | 1 | 0 | 0 | 38
19 | CN1CCN(CCNc2nc3cc(Oc4ccc(NC(=O)Nc5cc(C(F)(F)F)ccc5F)cc4)ccc3[nH]2)CC1.Cl.Cl [GW768504] | 0 | 11 | 19 | 0 | 0 | 66 | 3 | 41 | 0 | 0 | 0 | 0 | 14 | 0 | 5 | 0 | 5 | 0 | 0 | 28
